# Article PMC7862700, “An all-to-all approach to the identification of sequence-specific readers for epigenetic DNA modifications on cytosine”
# Tests used:
# Assay in all cases: DAPPL (digital affinity profiling via proximity ligation, sequencing); 10 mM Tris-HCl pH 7.5, 50 mM NaCl, 1 mM DTT, 4% glycerol, room temperature, 30 min; GST-TFs on glutathione beads, 16-mer random dsDNA library, 0.1% formaldehyde crosslink after washing; high values mean tight binding
# Conditions in all cases: protein: recombinant; tags: N-terminal GST; dsDNA, one strand shown
# ELK1 = target: T1, ELK1 (Homo sapiens, UniProt P19419 1-428)
# T1 sequence: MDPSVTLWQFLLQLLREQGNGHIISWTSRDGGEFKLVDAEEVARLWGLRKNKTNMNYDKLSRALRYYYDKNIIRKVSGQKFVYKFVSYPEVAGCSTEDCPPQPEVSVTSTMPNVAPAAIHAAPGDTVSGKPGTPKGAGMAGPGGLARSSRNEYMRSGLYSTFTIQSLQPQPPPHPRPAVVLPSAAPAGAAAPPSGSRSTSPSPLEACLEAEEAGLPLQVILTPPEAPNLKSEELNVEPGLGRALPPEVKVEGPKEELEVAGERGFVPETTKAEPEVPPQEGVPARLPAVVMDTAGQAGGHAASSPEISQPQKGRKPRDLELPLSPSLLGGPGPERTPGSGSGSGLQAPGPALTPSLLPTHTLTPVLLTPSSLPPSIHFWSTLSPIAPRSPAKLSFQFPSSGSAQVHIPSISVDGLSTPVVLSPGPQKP
# How it was run: (§1)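 In yeast, human transcription factors were expressed with a GST fusion, then pulled down on glutathione beads and given DNA barcodes. Pooled with a tag-only sample, they were exposed to 200 nmole of a 16-mer random double-stranded DNA library (Tris/NaCl/DTT/glycerol buffer, room temperature, 30 min), washed, crosslinked with 0.1% formaldehyde, proximity-ligated using BsaI/T4 ligase for 1 h at 37 °C, PCR-amplified and read on an Illumina NextSeq500. Each hexamer's frequency of reads for a factor, divided by the matching frequency for the tag-only sample, gives the binding signal.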
# ERG = target: T2, ERG (Homo sapiens, UniProt P11308 1-479)
# T2 sequence: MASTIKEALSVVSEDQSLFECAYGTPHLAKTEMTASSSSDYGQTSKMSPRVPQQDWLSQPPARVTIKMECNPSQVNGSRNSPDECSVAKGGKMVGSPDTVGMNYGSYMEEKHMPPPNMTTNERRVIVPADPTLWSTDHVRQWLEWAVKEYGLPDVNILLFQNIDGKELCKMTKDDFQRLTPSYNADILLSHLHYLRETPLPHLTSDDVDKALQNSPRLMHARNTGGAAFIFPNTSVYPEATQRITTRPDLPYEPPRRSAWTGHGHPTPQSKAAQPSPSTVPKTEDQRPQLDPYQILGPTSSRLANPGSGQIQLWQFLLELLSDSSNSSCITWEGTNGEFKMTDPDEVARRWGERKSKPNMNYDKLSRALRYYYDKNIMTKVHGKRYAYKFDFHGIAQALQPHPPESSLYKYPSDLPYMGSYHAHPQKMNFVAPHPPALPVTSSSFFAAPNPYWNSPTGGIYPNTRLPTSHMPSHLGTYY
# How it was run: as §1
# ELK3 = target: T3, ELK3 (Homo sapiens, UniProt P41970 1-407)
# T3 sequence: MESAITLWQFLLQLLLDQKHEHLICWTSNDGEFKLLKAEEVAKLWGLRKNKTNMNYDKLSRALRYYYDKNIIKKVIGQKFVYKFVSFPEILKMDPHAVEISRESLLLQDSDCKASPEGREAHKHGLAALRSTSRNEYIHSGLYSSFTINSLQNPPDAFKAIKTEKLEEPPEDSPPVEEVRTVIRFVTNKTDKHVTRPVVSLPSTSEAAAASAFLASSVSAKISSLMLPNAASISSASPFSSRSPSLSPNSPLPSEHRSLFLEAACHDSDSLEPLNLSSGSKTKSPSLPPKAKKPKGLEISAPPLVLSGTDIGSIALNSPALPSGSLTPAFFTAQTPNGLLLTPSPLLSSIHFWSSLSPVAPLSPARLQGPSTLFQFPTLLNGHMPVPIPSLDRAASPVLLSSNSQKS
# How it was run: as §1
# ELK4 = target: T4, ELK4 (Homo sapiens, UniProt P28324-2 1-405)
# T4 sequence: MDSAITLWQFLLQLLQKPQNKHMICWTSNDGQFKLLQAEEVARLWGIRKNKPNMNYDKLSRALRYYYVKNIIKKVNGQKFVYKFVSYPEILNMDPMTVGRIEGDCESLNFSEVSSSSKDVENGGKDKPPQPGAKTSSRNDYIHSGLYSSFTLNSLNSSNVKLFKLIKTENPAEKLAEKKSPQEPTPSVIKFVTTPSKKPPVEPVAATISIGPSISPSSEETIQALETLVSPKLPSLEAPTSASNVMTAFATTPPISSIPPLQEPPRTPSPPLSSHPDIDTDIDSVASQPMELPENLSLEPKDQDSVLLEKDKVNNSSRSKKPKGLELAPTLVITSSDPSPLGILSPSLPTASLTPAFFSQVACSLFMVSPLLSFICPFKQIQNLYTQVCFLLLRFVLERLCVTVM
# How it was run: as §1
# ETV2 = target: T5, ETV2 (Homo sapiens, UniProt O00321 1-342)
# T5 sequence: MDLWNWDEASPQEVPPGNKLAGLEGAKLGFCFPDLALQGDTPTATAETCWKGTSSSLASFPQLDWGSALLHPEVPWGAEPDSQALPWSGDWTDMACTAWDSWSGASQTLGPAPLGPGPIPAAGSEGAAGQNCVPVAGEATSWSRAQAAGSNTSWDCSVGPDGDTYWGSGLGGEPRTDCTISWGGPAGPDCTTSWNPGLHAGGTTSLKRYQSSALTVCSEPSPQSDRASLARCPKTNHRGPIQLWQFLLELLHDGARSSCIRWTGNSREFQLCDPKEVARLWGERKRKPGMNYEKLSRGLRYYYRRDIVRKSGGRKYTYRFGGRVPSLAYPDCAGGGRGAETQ
# How it was run: as §1
# ELF3 = target: T6, ELF3 (Homo sapiens, UniProt P78545 1-371)
# T6 sequence: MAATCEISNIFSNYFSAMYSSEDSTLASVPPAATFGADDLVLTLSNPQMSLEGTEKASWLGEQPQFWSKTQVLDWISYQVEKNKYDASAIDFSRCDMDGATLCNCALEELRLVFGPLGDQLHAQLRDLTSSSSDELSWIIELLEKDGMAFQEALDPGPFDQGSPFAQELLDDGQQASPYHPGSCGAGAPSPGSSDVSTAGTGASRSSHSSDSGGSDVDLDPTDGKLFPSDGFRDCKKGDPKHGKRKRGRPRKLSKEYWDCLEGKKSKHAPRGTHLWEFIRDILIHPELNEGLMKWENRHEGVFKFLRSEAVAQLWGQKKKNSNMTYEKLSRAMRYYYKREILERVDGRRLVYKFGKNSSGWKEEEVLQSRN
# How it was run: as §1
# CRX = CRX (Homo sapiens, UniProt O43186 1-299)
# How it was run: as §1
# ERF = target: T7, ERF (Homo sapiens, UniProt P50548 1-548)
# T7 sequence: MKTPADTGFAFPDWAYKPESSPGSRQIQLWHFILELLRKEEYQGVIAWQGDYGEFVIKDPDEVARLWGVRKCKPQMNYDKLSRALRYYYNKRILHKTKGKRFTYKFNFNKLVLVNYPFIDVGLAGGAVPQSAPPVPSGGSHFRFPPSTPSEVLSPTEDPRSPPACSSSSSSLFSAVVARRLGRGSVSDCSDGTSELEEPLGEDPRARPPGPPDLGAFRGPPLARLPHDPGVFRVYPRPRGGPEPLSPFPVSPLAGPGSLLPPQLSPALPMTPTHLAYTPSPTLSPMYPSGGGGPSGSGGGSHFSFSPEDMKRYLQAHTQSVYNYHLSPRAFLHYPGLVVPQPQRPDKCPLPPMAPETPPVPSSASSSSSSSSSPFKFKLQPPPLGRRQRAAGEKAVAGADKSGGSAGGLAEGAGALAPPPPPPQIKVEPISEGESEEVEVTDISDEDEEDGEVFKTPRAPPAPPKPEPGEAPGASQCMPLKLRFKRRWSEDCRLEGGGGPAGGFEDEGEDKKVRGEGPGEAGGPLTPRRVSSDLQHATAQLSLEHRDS
# How it was run: as §1
# Chain of CRX (O43186 whole entry): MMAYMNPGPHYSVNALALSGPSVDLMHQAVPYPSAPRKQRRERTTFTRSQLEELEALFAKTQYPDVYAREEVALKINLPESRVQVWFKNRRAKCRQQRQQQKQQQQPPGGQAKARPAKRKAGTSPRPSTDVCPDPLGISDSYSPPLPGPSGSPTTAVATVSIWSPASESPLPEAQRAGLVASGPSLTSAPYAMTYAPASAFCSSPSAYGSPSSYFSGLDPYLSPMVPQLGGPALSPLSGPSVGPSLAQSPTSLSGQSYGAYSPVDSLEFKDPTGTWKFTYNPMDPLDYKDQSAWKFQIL
sequence,measurement,setting,value
GTGTTA,binding signal,ELK1,"1.02 fold enrichment (6-mer frequency, TF over GST control)"
same,binding signal,ERG,"1.01 fold enrichment (6-mer frequency, TF over GST control)"
same,binding signal,ELK3,"1.02 fold enrichment (6-mer frequency, TF over GST control)"
same,binding signal,ELK4,"1.04 fold enrichment (6-mer frequency, TF over GST control)"
same,binding signal,ETV2,"1.01 fold enrichment (6-mer frequency, TF over GST control)"
same,binding signal,ELF3,"1.15 fold enrichment (6-mer frequency, TF over GST control)"
same,binding signal,CRX,"1.11 fold enrichment (6-mer frequency, TF over GST control)"
same,binding signal,ERF,"1.06 fold enrichment (6-mer frequency, TF over GST control)"
